Experimental data from a collection of fitness landscapes (doi:10.1126/science.1257360).
Over roughly 140,000 sequences, “enrichment ratio after two sorts for PhoP signalling” has its median near 0; the highest 2% begin near 11. This excerpt belongs to a sample that is enriched for the highest values.

B1: PhoQ; a variant is named by its letters at X, in order, P23837 (parent)
chain: MKKLLRLFFPLSLRVRFLLATAAVVLVLSLAYGMVALIGYSVSFDKTTFRLLRGESNLFYTLAKWENNKLHVELPENIDKQSPTMTLIYDENGQLLWAQRDVPWLMKMIQPDWLKSNGFHEIEADVNDTSLLLSGDHSIQQQLQEVREDDDDAEMTHSVAVNVYPATSRMPKLTIVVVDTIPVELKSSYMVWSWFIYVLSANLLLVIPLLWVAAWWSLRPIEALAKEVRELEEHNRELLNPATTRELTSLVRNLNRLLKSERERYDKYRTTLTDLTHSLKTPLXXLQXXLRSLRSEKMSVSDAEPVMLEQISRISQQIGYYLHRASMRGGTLLSRELHPVAPLLDNLTSALNKVYQRKGVNISLDISPEISFVGEQNDFVEVMGNVLDNACKYCLEFVEISARQTDEHLYIVVEDDGPGIPLSKREVIFDRGQRVDTLRPGQGVGLAVAREITEQYEGKIVAGESMLGGARMEVIFGRQHSAPKDE

Variants of: B1
Assay: enrichment ratio after two sorts for PhoP signalling (ratio (wild type AVST 3.29)); higher = more functional
Conditions: with PhoP (E. coli)

Variant	enrichment ratio
KDMR	≤ 0.25
TRNK	≤ 0.25
HVKY	≤ 0.25
PFRW	≤ 0.25
KMGT	≤ 0.25
QKFN	≤ 0.25
RPYD	≤ 0.25
AMWM	≤ 0.25
AKTK	≤ 0.25
AKFC	≤ 0.25
NMVQ	≤ 0.25
AITI	10.7
AMVA	≤ 0.25
NMTI	≤ 0.25
AMVQ	13.1
AKTC	30.2
AMPM	≤ 0.25
AMTI	11.6
AMIM	29.3
DMSC	≤ 0.25
KPPG	≤ 0.25
MFQM	≤ 0.25
IEMM	≤ 0.25
MKCV	≤ 0.25
WYPM	≤ 0.25

Variant	enrichment ratio
IISF	≤ 0.25
KMPW	≤ 0.25
LYRY	≤ 0.25
PGVK	≤ 0.25
AMTC	20.7
AMFC	≤ 0.25
AMAQ	12.1
AMNK	≤ 0.25
AKAQ	7.28
AMGQ	13.7
AHGQ	≤ 0.25
NMGQ	≤ 0.25
NMAQ	≤ 0.25
HQSV	≤ 0.25
LFRC	≤ 0.25
PWKY	≤ 0.25
DPKV	≤ 0.25
TIQF	9.01
NAIN	≤ 0.25
SRIN	≤ 0.25
SAIN	11.8
KAIN	≤ 0.25
TGIN	≤ 0.25
SQIN	12.8
SGIN	11.4

Variant	enrichment ratio
SCIN	0.637
EQIN	≤ 0.25
VAML	7.99
KNIR	≤ 0.25
SWRM	≤ 0.25
TMWP	≤ 0.25
SLWP	≤ 0.25
DKCH	≤ 0.25
VWNG	≤ 0.25
AGSY	14.7
TGSY	15.9
AISY	5.51
GGSY	≤ 0.25
RGSY	≤ 0.25
AQSY	12.7
AHSY	≤ 0.25
ADSY	≤ 0.25
AKSY	2.91
DTDV	≤ 0.25
WMKH	≤ 0.25
MNKP	≤ 0.25
RIYR	≤ 0.25
FFTK	≤ 0.25
WFGI	≤ 0.25
HTNW	≤ 0.25

Variant	enrichment ratio
KLTI	≤ 0.25
MSGV	13.8
MSHF	2.07
KAGV	≤ 0.25
MRHV	≤ 0.25
MSHV	17.4
KSGV	≤ 0.25
SEQA	≤ 0.25
GVVG	≤ 0.25
LEYW	≤ 0.25
RSAR	≤ 0.25
EASM	≤ 0.25
FALQ	7.48
FITA	≤ 0.25
MALQ	13.1
FPLQ	≤ 0.25
TSLQ	16.4
FDLQ	≤ 0.25
FILQ	11.5
FIMQ	≤ 0.25
WILQ	≤ 0.25
NSLQ	0.291
FQLQ	17.7
MPLQ	≤ 0.25
TPCV	≤ 0.25

Variant	enrichment ratio
HIPN	≤ 0.25
WRHY	≤ 0.25
GDYV	≤ 0.25
LQVN	≤ 0.25
DQMY	≤ 0.25
VHFI	≤ 0.25
FDRQ	≤ 0.25
LRHY	≤ 0.25
KSLQ	≤ 0.25
FCLQ	6.86
FSLQ	11.8
LNSK	≤ 0.25
TCYM	12.1
VECM	0.698
TCCM	20
QECM	≤ 0.25
TCIM	0.447
TCGM	15.3
FCTM	≤ 0.25
TCTM	21.1
TCNM	1.24
TCWM	≤ 0.25
TCYN	3.25
TCYA	1.75
IMKY	≤ 0.25

Variant	enrichment ratio
VMEY	≤ 0.25
TYKQ	≤ 0.25
IGCI	≤ 0.25
THAC	6.19
SQFC	≤ 0.25
WRVD	≤ 0.25
ISHC	≤ 0.25
YTMN	≤ 0.25
EMDR	≤ 0.25
DSWL	≤ 0.25
RECW	≤ 0.25
FMGG	≤ 0.25
EQVK	≤ 0.25
TCCQ	12.5
VECQ	8.23
VECK	≤ 0.25
TCKQ	≤ 0.25
TCCK	21.6
TCCI	7.17
TDEN	≤ 0.25
QTMG	≤ 0.25
DPLR	≤ 0.25
SCTC	7.94
SCTA	12.7
SCTH	9.21

Variant	enrichment ratio
SCTS	14.9
SCTK	7.2
SCTD	≤ 0.25
LRRQ	≤ 0.25
NIGG	≤ 0.25
LVAY	≤ 0.25
HFFS	≤ 0.25
PHFW	≤ 0.25
KCAF	≤ 0.25
MIAF	14
STAF	7.65
MMAF	13
MKAF	≤ 0.25
WIAF	≤ 0.25
SRAF	≤ 0.25
MSAF	3.4
MAAF	≤ 0.25
SCAF	16.3
MCAF	32.1
KMAF	≤ 0.25
LHIP	≤ 0.25
RPYE	≤ 0.25
AWSD	≤ 0.25
WEIC	≤ 0.25
FTRG	≤ 0.25

Variant	enrichment ratio
AQMD	≤ 0.25
LIFC	≤ 0.25
PKNW	≤ 0.25
FRIG	≤ 0.25
LEYC	4.32
WRGG	≤ 0.25
TYMG	14.3
TYHG	≤ 0.25
TYCA	12.1
TYVG	0.756
TYCI	≤ 0.25
TYCE	≤ 0.25
FWCS	1.37
HQAE	≤ 0.25
APEP	≤ 0.25
AHCL	9.7
KCCC	≤ 0.25
ACCI	26.9
ACCK	12.8
KCCY	≤ 0.25
ACCY	19.6
VCCY	≤ 0.25
ACCC	34.1
ACCS	2.23
ACCA	7.21

Variant	enrichment ratio
ACFH	≤ 0.25
YDTQ	≤ 0.25
GRPL	≤ 0.25
KEDR	≤ 0.25
FEMC	10.8
IQYT	≤ 0.25
DHLG	≤ 0.25
NLYQ	≤ 0.25
MPYA	≤ 0.25
ACNK	≤ 0.25
ACCM	14.9
ACCG	25.4
ACCE	≤ 0.25
ACCV	8.87
PCQA	≤ 0.25
HATN	≤ 0.25
NYIP	≤ 0.25
TACI	22.6
TACL	11.4
TACF	18.8
NACF	≤ 0.25
TACS	14.1
TACA	8.47
TAAI	7.96
KACF	≤ 0.25

Variant	enrichment ratio
KACL	≤ 0.25
TAMD	6.3
NACL	4.16
TACE	≤ 0.25
WKNR	≤ 0.25
VKRR	≤ 0.25
DLFL	≤ 0.25
DTVY	≤ 0.25
GNTN	≤ 0.25
FYCC	≤ 0.25
AHHD	≤ 0.25
RGHL	0.34
VRKH	≤ 0.25
TAKR	≤ 0.25
YACQ	≤ 0.25
KACC	≤ 0.25
TACC	13.6
TAQP	≤ 0.25
TACR	14.8
TACQ	15
TADH	4.03
NACR	≤ 0.25
WVLV	≤ 0.25
EKCV	≤ 0.25
QQYK	≤ 0.25

Variant	enrichment ratio
RYKI	≤ 0.25
WKHA	≤ 0.25
HFSC	≤ 0.25
VSFV	0.649
WDSR	≤ 0.25
TKCD	21.6
SLCD	17.9
AKCD	0.285
AICD	5.13
IQCD	≤ 0.25
PLCD	≤ 0.25
AQCD	42.7
ANCD	0.285
KKCD	≤ 0.25
WLCD	≤ 0.25
NQCD	≤ 0.25
TQCD	29.3
FDEE	≤ 0.25
LLLK	≤ 0.25
IWDM	≤ 0.25
WDSH	≤ 0.25
HNFP	≤ 0.25
PDHT	≤ 0.25
MHPL	≤ 0.25
KHNC	≤ 0.25

Variant	enrichment ratio
AWVP	≤ 0.25
NDNL	≤ 0.25
SQCD	11.4
SCCD	16.2
VCCD	≤ 0.25
SNCD	16.4
KCCD	≤ 0.25
KYCD	≤ 0.25
SPCD	≤ 0.25
FQCD	≤ 0.25
STCD	6.22
GQTA	≤ 0.25
QQPV	≤ 0.25
TPAE	≤ 0.25
VMCM	≤ 0.25
QQDM	≤ 0.25
SEES	6.49
LFRE	≤ 0.25
EYQC	≤ 0.25
GVCF	25
NVCF	≤ 0.25
PVCF	≤ 0.25
MVCF	5.97
FVCF	12
GNCF	6.9

Variant	enrichment ratio
KKRY	≤ 0.25
LMRK	≤ 0.25
KFQK	≤ 0.25
KDWW	≤ 0.25
TEEV	≤ 0.25
NEIG	≤ 0.25
TEMV	20.2
TEYV	4.31
HRMR	≤ 0.25
TEGR	≤ 0.25
MEIG	8.35
TEMW	≤ 0.25
TEIG	18.6
TEMS	11.4
TEMD	1.58
TEMR	12.2
